# POLI inh – inhibitors of human DNA polymerase iota; Pol iota fluorescent replication assay, 10 min; Potency, µM (highest dose often 115 µM), for inactives: at the highest dose activity, negative = inhibition, usual class: inhibitors; 390,000 compounds, 1% hits; AID 588590
#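 Pol iota at 10 nM preincubated 15 min with compounds at room temperature; reaction started with fluorescent substrate, 50 nM final. Fluorescence read kinetically at 0 and 10 min; buffer-only wells as negative control.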
# APE1 inh – blocks human APE1 abasic DNA cleavage; P27695; recombinant APE1, TAMRA/BHQ-2 abasic DNA cleavage fluorescence; Potency, µM (top dose mostly 65.8 µM), for inactives: at the top dose activity change, negative = inhibition, usual class: inhibitors; 350,000 compounds, 0.35% hits; AID 2517;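 note: plate controls were vehicle for no effect and reference inhibitor for full effect; nearly all actives have a fitted effect of over 55% in size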
#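 Quantitative HTS: incision of a TAMRA/BHQ-2 double-stranded substrate bearing a tetrahydrofuran abasic site by 0.75 nM APE1 raises fluorescence. Substrate 50 nM final, added after 15 min compound preincubation at room temperature; progress as third-minus-first kinetic read difference.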
# L3MBTL1 block – L3MBTL1 (human) inhibition; Q9Y468; AlphaScreen L3MBTL1–H3K9me1 peptide binding; Potency, µM (series often up to 57.1 µM), without a hit: at the top dose activity, negative = inhibition, actives largely listed as inhibitors; 230,000 compounds, 0.66% hits; AID 485360; note: % is set by controls: 0 for no effect and ±100 for the full control effect; nearly all actives have a fitted effect of over 60% in size
#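 Read-out is AlphaScreen signal from streptavidin donor and nickel chelate acceptor beads (10 ug/mL final each) bridging L3MBTL1 (50 nM) and biotinylated K9-monomethylated H3(1-15) peptide (75 nM), after 30 min compound exposure at room temperature.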
# POLK inh – inhibitors of human DNA polymerase kappa; Q9UBT6; purified Pol kappa, fluorescent DNA synthesis assay, 10 min; Potency, µM (doses to about 107 µM), for inactives: top-dose activity, negative = inhibition, hits mostly inhibitors; 400,000 compounds, 0.53% hits; AID 588579; note: % is set by controls: 0 for no effect and ±100 for the full control effect
# Target sequence (Q9UBT6 whole entry, looked up): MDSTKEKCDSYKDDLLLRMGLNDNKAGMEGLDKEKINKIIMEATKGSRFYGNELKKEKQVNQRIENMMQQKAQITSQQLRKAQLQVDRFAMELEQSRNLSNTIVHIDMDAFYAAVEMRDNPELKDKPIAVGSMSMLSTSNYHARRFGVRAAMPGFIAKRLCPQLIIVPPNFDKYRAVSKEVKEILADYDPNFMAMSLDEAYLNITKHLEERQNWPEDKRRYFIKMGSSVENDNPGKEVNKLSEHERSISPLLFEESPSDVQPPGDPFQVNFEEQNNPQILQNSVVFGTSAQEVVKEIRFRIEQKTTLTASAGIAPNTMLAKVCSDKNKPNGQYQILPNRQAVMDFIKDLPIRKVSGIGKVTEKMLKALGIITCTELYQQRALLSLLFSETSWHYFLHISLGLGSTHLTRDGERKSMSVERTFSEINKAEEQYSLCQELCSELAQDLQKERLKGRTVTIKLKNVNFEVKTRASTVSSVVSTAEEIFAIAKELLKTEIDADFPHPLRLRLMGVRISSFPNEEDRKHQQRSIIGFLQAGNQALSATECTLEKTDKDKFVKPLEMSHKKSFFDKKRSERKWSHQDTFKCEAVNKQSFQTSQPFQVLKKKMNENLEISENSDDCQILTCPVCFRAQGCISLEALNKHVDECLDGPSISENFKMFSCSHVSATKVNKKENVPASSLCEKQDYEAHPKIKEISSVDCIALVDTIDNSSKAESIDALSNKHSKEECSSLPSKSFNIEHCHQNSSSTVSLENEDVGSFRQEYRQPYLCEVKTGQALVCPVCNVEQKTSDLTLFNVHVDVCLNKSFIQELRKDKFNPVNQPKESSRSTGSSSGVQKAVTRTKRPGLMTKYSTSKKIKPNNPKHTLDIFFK
#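 Enzyme at 10 nM met test compounds for 15 min at room temperature. Substrate addition (50 nM final) began the reaction, which was monitored by fluorescence at 0 and 10 min.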
# POLH inh – blocks human DNA polymerase eta activity; 390,000 compounds, 1.2% hits; Potency, µM (doses to about 114 µM), inactives show at the top dose activity change, negative = inhibition, hits mostly inhibitors; recombinant Pol eta, fluorescent DNA replication assay; Q9Y253; AID 588591; note: % is set by controls: 0 for no effect and ±100 for the full control effect
#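 Fluorescent replication assay: 50 nM final substrate added after a 15 min room-temperature compound preincubation with 10 nM enzyme. Signal taken at 0 min and again at 10 min.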
# POLB inh – DNA polymerase beta (human) inhibition; AID 485314; Pol beta primer extension/strand displacement, fluorescence kinetic; P06746; 340,000 compounds, 1.3% hits; Potency, µM (doses to about 114 µM), inactives show at the highest dose activity change, negative = inhibition, most hits filed as inhibitors; note: % is set by controls: 0 for no effect and ±100 for the full control effect
#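 Curves were derived by four-parameter Hill fits of normalized qHTS data. The kinetic fluorescent primer-extension read was taken at 0 and 10 min after 50 nM substrate, following a 15 min room-temperature preincubation of 10 nM enzyme with compounds.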
# An asterisk follows results filed as active; u = inconclusive; x = no result shown; [ ] = dose if it differs, or a comment. Only some compounds are listed: those with a hit (about 2.5% of all), similar ones and a draw of the others. Calls come from the whole dose curve; as a rule, active = well fitted curve in the direction sought with a large enough effect; inconclusive = small, poorly fitted or top-dose-only effect, or another doubt; inactive = no such curve, though single readings can be large; an effect the other way counts as inactive or inconclusive. Potency is the fitted concentration of half-maximal effect.
SMILES,POLI inh,APE1 inh,L3MBTL1 block,POLK inh,POLH inh,POLB inh
Cc1cc2n(n1)CCC(=O)N2Cc1ccc(C(=O)Nc2cccc(C(F)(F)F)c2)cc1,12%,x,x,0%,-15%,-3%
COc1ccc(-c2nc3ccc(N4CCCC4)cc3c(=O)[nH]2)cc1OC,u,2%,1%,-3%,u,40µM*
CC(/C=C1\SC(=S)N(CCCC(=O)Nc2ccc(C(=O)O)c(O)c2)C1=O)=C\c1ccccc1,u,-4%,40µM*,u,u,u
Cc1cccn2c(=O)c3cc(C#N)c(=NC(=O)c4ccccc4)n(Cc4ccco4)c3nc12,u,x,x,u,25µM*,x
Clc1ccc(OCc2nc(-c3ccc(-n4cccc4)cc3)no2)cc1,89µM*,x,x,-22%,-9%,0%
COCc1cc(C)nc(SCC(=O)c2ccc(O)c(O)c2)c1C#N,22µM*,3%,-4%,u,45µM*,u
COc1cccc(NC(=O)C/C(C)=N/NC(=O)c2ccccc2Cl)c1,u,11%,x,10%,2%,0%
Cc1ccc(CNC(=O)CN2c3cccc4cccc(c34)S2(=O)=O)cc1,63%,-4%,-4%,6%,-18%,x
Cc1cc(NC(=O)CCC(=O)N(CC(=O)NC2CCCC2)c2cccc(F)c2)no1,-12%,50%[12.4 µM],x,-6%,-11%,7%
CC1=CC2=NC(=O)/C(=C\c3cc(C)n(-c4ccc(F)cc4)c3C)C(=N)N2O1,18%,-1%,1%,-7%,-7%,2%
CCCCOc1ccc(C(=O)N/N=C/c2ccc(OCCN3CCCCC3)c(OC)c2)cc1,u,-3%,-8%,u,u,16µM*
C#CCOCCOCCOCCNc1nc(N2CCN(C(=O)CCCCCCCCCCNC(=O)[C@@H](CCSC)n3cc(CCO)nn3)CC2)nc(N2CCN(C(=O)CCCCCCCCCCNC(=O)[C@H]([C@@H](C)CC)n3cc(CCCCCN)nn3)CC2)n1,u,u,0%,-15%,u,x
Brc1ccc(-c2nn3c(-c4ccccn4)nnc3s2)o1,u,-13%,u,u,79µM*,22µM*
CN(C)c1ccc(C(CNC(=O)c2ccc(-c3ccccc3)cc2)N2CCOCC2)cc1 (configuration not stated),x,-15%,-9%,x,x,x
CCc1nc(-c2cc(S(=O)(=O)N3CCN(c4ccccc4F)CC3)ccc2OC)no1,-1%,x,x,-8%,-26%,0%
COc1ccccc1OCCOc1ccc(/C=C2/C(=N)N3OC(C)=CC3=NC2=O)cc1OC,4%,3%,0%,-18%,4µM*,4%
Cc1cccc2c(N)c3c(nc12)CCCC3 (tested in a mixture with another compound),46%,u,-1%,4%,-18%,5%
CCSc1nc2c(c(=O)[nH]1)C(c1ccc(C)cc1)C1=C(CCCC1=O)N2 (configuration not stated),47%,4%,8%,3%,0%,2%
O=C(O)c1ccc(O)c(O)c1,u,13%,u,-7%,-5%,25µM*
O=C(/C=C/c1ccco1)NC(=S)Nc1ccccc1,u,-3%,-5%[2.29 µM],u,u,u
CCc1oc(C(=O)O)cc1CN(CC)CC,-12%,6%,x,-5%,4%,1%
COc1cc2ccc3c(CCN(C)C)cc(OC)c(OC)c3c2cc1OC,u,-5%,-3%,-20%,-27%,26%
Cc1ccn2c(=O)nc(SCC(=O)Nc3ccc4c(c3)OCO4)nc2c1,35µM*,12%,u,-24%,u,x
CCn1cc(C(=O)N2CCN(c3ccccc3)CC2)c(=O)c2cc(S(=O)(=O)N(C)C)ccc21,22%,x,x,6%,-9%,20%
Cc1ccc(-n2nc(C)c3c2OC(N)=C(C#N)C3c2ccoc2)cc1 (configuration not stated),20µM*,u,u,-17%,-1%,28µM*
SMILES,POLI inh,APE1 inh,L3MBTL1 block,POLK inh,POLH inh,POLB inh
CCc1ccc(C2=CC(c3cccc(C)c3)n3c(nc4ccccc43)N2)cc1 (configuration not stated),-13%,x,x,-13%[60.1 µM],-8%,13%
CC[C@@]12CCCN3CCc4c(n(c5ccccc45)[C@](O)(C(=O)OC)C1)C32 (some centres not stated),x,x,x,2%[19.4 µM],x,x
NS(=O)(=O)c1ccc(-c2ccc(C=O)o2)cc1,51%,1%,20%,-6%,-9%,-29%
O=c1c2ccccc2oc2ccc(-c3ccoc3)cc12,14µM*,x,x,u,x,x
COc1ccc2nc(-c3ccco3)c(-c3ccco3)nc2c1,u,8.9µM*,x,u,3.2µM*,22µM*
O=S1(=O)CCOC[C@H](c2ccccc2)N1Cc1ccc(Cl)c(Cl)c1,41%,x,x,-15%,x,x
Cc1ccc(S(=O)(=O)Nc2cc(=O)[nH]c(SCC(=O)Nc3ccccc3C(F)(F)F)n2)cc1,84%,-20%,x,-8%,-14%,22%
COc1ccc(OCC(=O)OCc2cc(=O)n3nc(C4CCCCC4)sc3n2)cc1,u,x,x,-27%,-28%,45µM*
CC(Sc1nc2sc3c(c2c(=O)n1-c1ccccc1)CCCC3)C(=O)O (configuration not stated),-18%,13%,10%,-11%,-8%,31%
Cc1cc(N)ccc1S(C)(=O)=O,4%,4%,4.5µM*,0%,-10%,-9%
CC(C)CN1C(=O)C(=O)N(CC(=O)Nc2cccc(Cl)c2Cl)C1=O,10%,10%,5%,0%,-1%,x
COc1ccc(/C(C)=N/NC(=O)c2cccc(S(=O)(=O)N3CCCC3)c2)c(O)c1,23%,23%,6.3µM*,-9%,0%,x
COC(=O)c1ccccc1-c1ccc(/C=C2\C(=O)N(c3ccccc3)N=C2c2ccccc2)o1,0%,-1%,-4%,9%,-9%,23%
Cc1ccc(C(=O)Nc2cc(-c3cn4cccnc4n3)ccc2C)cc1C,7%,x,x,-1%[60.1 µM],u,u
COc1cc(/C=C2\SC(=S)N(NC(=O)c3cccc(O)c3)C2=O)ccc1O,40µM*,17%,x,-40%,u,16µM*
O=c1cc(O)c2c(=O)n(-c3ccccc3)c3ccccc3c2o1,6%,-1%,-20%,-26%,u,22µM*
CC(C)n1c(=O)c2oc3ccccc3c2n(CC(=O)Nc2ccccc2Cl)c1=O,-1%,x,x,-4%,6%,-12%
COc1ccc2c(CC(=O)OCC(=O)Nc3ccc(C)cc3)coc2c1,u,-32%,u,u,20µM*,x
O=C(Cc1cccs1)Nc1ccc(-c2nnn(CC(=O)N3CCOCC3)n2)cc1,1%,u,u,-1%,-1%,18µM*
CC1CCCN(Cc2c(O)ccc3c2O/C(=C\c2ccco2)C3=O)C1 (configuration not stated),1.6µM*,-1%,-24%,35µM*,45µM*,13µM*
COc1cc(C2CC(=O)Nc3c2c(C)nn3-c2nncc(-c3ccc(C)cc3)n2)cc(OC)c1OC (configuration not stated),13%,x,x,7%,-11%,-13%
COc1ccc2[nH]c3nc(SCc4nnc(-c5ccccc5)o4)nnc3c2c1,8%,-1%,-6%,-12%,-32%,22µM*
